# From ChEMBL document CHEMBL4513216, “Probing the Open Global Health Chemical Diversity Library for Multistage-Active Starting Points for Next-Generation Antimalarials” (ACS Infect Dis, 2020)
# Out of some 68,000 compounds screened, about 2,700 (4%) showed an effect of 50% or more. This excerpt belongs to a sample that is enriched for strong results.
# Test system: Plasmodium berghei
# Test: Screen against P. berghei liver stage (PbLuc), transformed with Luciferase, at 2uM
# Type: functional, HepG2
# Settings: tested at 2 uM
row,Compound,INHIBITION [%]
1,Cc1ccnc(NC(=O)c2ccc(Br)o2)c1,62.51
2,Cc1cc(C(F)(F)F)nc(CNC(=O)CCC2CCCCN2C)n1 (configuration not stated),54.77
3,Cc1nn(C)c(N(C)C)c1CNCc1ccc(Cn2cccn2)cc1,44.37
4,COc1ccccc1OCCN1CCCC(c2cc(C(N)=O)[nH]n2)C1 (configuration not stated),31.51
5,O=C(C1CCOC1)N1CCN(Cc2ccc3c(c2)CCO3)CC1 (configuration not stated),47.87
6,CCCN1CCCn2c(nc(CNC(=O)c3ccsc3)cc2=O)C1,-2.19
7,COCCNC(=O)CN(C)C(C)c1nc(C)no1 (configuration not stated),-4.01
8,COc1ccc(-c2ncc(-c3nccn3CCN(C)C)cn2)cc1,10.63
9,Cc1nccn1C1CCCN(C(=O)CCc2nc(C(C)C)no2)C1 (configuration not stated),21.71
10,c1cc(-c2noc([C@@H]3CCCN3C3CCC3)n2)cc(N2CCCC2)n1,23.81
11,O=C(c1ccnnc1)N1C[C@@H](OCC2CCOCC2)[C@H]2OCCC[C@H]21,3.35
12,CCc1ncc(S(C)(=O)=O)c(C2CCCNC2)n1 (configuration not stated),18.8
13,Cc1nc(CCN)cc(N(C)Cc2nc3ccc(F)cc3[nH]2)n1,-3.87
14,Cc1ccc(C(=O)NCC(O)CN2CCCC2=O)c(C)c1 (configuration not stated),-40.9
15,CC(C)NC(=O)CN1CCC(c2cccc(F)c2)C1 (configuration not stated),28.33
16,Cc1cncc(C2CCCN(C(=O)c3c[nH]c(=O)[nH]c3=O)C2)n1 (configuration not stated),50.72
17,CN(CCn1ccnc1-c1ccccn1)S(C)(=O)=O,35.52
18,CCc1nnc2n1CCN(Cc1cc(Cl)c3c(c1)OCCCO3)C2,-3.57
19,CS(=O)(=O)CCCC(=O)Nc1cc(-c2cccc(F)c2F)n[nH]1,-5.98
20,Cc1nccc([C@@H]2C[C@@H]3CCN(S(C)(=O)=O)C[C@H]3O2)n1,26.65
21,CCc1c(C)nc2cc(C3CCN(Cc4cccnc4)C3)nn2c1O (configuration not stated),31.56
22,CNCC1CCC(c2cc(CN(C)C(=O)c3cnccn3)n(C)n2)CC1 (configuration not stated),24.98
23,CCN(CC)C(=O)[C@@H]1C[C@@H](n2cc(-c3ccccn3)nn2)CN1,38.67
24,Cn1ccnc1CN1CC[C@@H](NS(C)(=O)=O)[C@@H]1Cc1cccnc1,-29.46
25,Cc1ncc(CNC(=O)c2oc3ccccc3c2CN(C)C)s1,-21.47

row,Compound,INHIBITION [%]
1,CCN1CCCC1CN(Cc1ccon1)CC1CCN(CCOC)CC1 (configuration not stated),55.66
2,CCN(CC(=O)NCc1nc(C2CC2)no1)Cc1ccc(Cl)cc1,-37.68
3,COc1ccc(C)c2c1N(C(=O)c1ccc3nnc(C)n3c1)CCC2,61.06
4,CC1(C)CNC(=O)c2nc(C3CCN(C(=O)C4CC4)CC3)[nH]c2C1,33.4
5,O=C(c1ccc(F)cc1Cl)N1CCC(Nc2cccnn2)CC1,8.37
6,OCCOCCN1CCCC1c1cccc(Cl)c1 (configuration not stated),-17.64
7,CN1CCCCc2c1nc1c(c2N)CCCC1,14.11
8,Cc1nc(-c2cc(C(=O)NCCN3CCOCC3)c3ccccn23)cs1,-40.36
9,Cn1cc(C(=O)NCc2ccc(N3CCCC3)nc2)ccc1=O,-0.05
10,CC(C)n1c(=O)[nH]c2cn(-c3ccc(Br)cc3)c(=O)n21,22.07
11,Cc1noc(C)c1CCC(=O)N1CCN(CCn2cccn2)CC1,2.18
12,O=C1NCCN1C1CCN(Cc2coc(-c3ccc(F)cc3)n2)CC1,17.31
13,CCN1CCc2c(sc3c2C(=O)NC(C=Cc2ccccc2)N3)C1 (configuration not stated),-18.77
14,O=C(NCC1(O)CCC1)NC(c1cc(F)ccc1F)C1CC1 (configuration not stated),-5.74
15,CCc1ncc(C(=O)N2CCN(C(=O)COc3ccccc3)CC2)cn1,-28.5
16,Cc1ncc(C(=O)N2CCCC2(C)C(=O)N2CCOCC2)c(C)n1 (configuration not stated),-14.73
17,Cc1ccc(CC(=O)N2CCCN(Cc3nccn3C)CC2)cn1,5.72
18,CS(=O)(=O)N1CCCn2nc(CNc3ncccn3)cc2C1,51.19
19,Cc1nn(C)c2cn(C(C)C(=O)NCc3ccncc3)nc12 (configuration not stated),22.13
20,CC(=O)N1CCN(c2cc(-n3cccc3)ncn2)CC1,35.36
21,CC(C)c1nc(C2CCCN2c2cnc3cc(F)c(F)cc3n2)no1 (configuration not stated),55.43
22,COc1cccc2c1CCC2NC(=O)NCc1csc(N(C)C)n1 (configuration not stated),-57.02
23,CC(C)(C)n1ncc2c1NC(=O)CC2c1cccc(F)c1 (configuration not stated),-10.58
24,CS(=O)(=O)CCc1ncnn1-c1ccc(F)c(Cl)c1,19.38
25,Cc1ccc(-n2ccnc2)c(C(=O)NCCOCC2CCCO2)c1 (configuration not stated),51.4

row,Compound,INHIBITION [%]
1,Cc1nc(CCCNC(=O)C2CC(=O)N(C(C)(C)C)C2)sc1C (configuration not stated),13.87
2,Cc1cccc(C(=O)N2CC[C@H]3C[C@@H](C)O[C@@H]3C2)n1,1.29
3,c1ccc(-c2nc(CN3CCCC(Cn4cncn4)C3)cs2)cc1 (configuration not stated),-37.28
4,O=C(NC1CC1)[C@@H]1CCO[C@@H]2CCN(Cc3ccco3)C[C@H]21,46.73
5,Cc1nnc(CN(Cc2ccc3c(c2)OCO3)C2CCC(C)CC2)o1 (configuration not stated),-37.84
6,CC(C)(C)C(CCO)NC(=O)Nc1ccncc1 (configuration not stated),6.84
7,c1ccc(CN2CCN(C3CCOC4(CCOCC4)C3)CC2)nc1 (configuration not stated),-14.69
8,N#CCCNC(=O)CSc1ccc(F)cc1F,21.22
9,Cc1ccc(CN2CC[C@H]3CO[C@H](CN4CCN(C)CC4)[C@H]3C2)o1,16.78
10,O=C([C@H]1COC[C@H]2CN(C3CCOCC3)C[C@H]21)N1CCCCO1,-3.25
11,CCn1c(O)c(C(C)=O)c2cc(C)ccc21,30.48
12,COc1ccc(CNCc2cn(C)nc2C)cc1,51.32
13,CCc1nc(CC(=O)N2CCC(C(=O)N(CC)CC)CC2)cs1,-6.37
14,Cc1cc(NC(=O)c2ccc(-n3ncc(C#N)c3N)cc2)n(C)n1,-28.98
15,Cc1nc(CN2CCC(O)(c3ccccc3F)CC2)c2ccccn12,15.55
16,CN(C)CCN(C)C(=O)Cn1cccc2cc(-c3ccc(F)cc3)nc1-2,31.81
17,CCn1nc(C)c(NC(=O)CN2CC[C@H](CO)[C@@H](O)C2)c1C,7.29
18,CCOc1ncnc2c1CCN(C(=O)CN(C)C)CC2,19.49
19,COc1c[nH]c(C(=O)Nc2nc(C(C)(C)C)cs2)cc1=O,34.71
20,CC1CN(c2ncnc3c2cnn3C)CCN1c1nccs1 (configuration not stated),57.16
21,O=C1NCCN1C1CCN(Cc2nc(-c3ccccc3)no2)CC1,64.16
22,CNC(=O)c1cccc(CNC(C)c2ccc(F)cc2N(C)C)c1 (configuration not stated),55.25
23,CCOC(=O)c1nc(COc2c(C)occc2=O)no1,54.13
24,Cc1noc(C(C)Nc2ccc3oc(C)nc3c2)n1 (configuration not stated),10.04
25,CC(C)NC(=O)N1CCCC2(CCN(c3ccsc3)C2=O)C1 (configuration not stated),17.77

row,Compound,INHIBITION [%]
1,CCOCC1CN(C(=O)c2ccncn2)Cc2cnn(CC)c21 (configuration not stated),4.99
2,Cc1ccc(CNC(=O)CCNS(C)(=O)=O)cc1,13.36
3,COc1ccc2c(c1)CC(NCCCn1cc(C)cn1)CC2 (configuration not stated),-0.75
4,O=C(c1ccco1)N1Cc2cnn(CC3CC3)c2C(COCC2CC2)C1 (configuration not stated),14.09
5,Cc1cc(C(=O)N2CCC(Nc3cccnc3)CC2)c(C)s1,22.36
6,Cn1ccnc1CCNS(=O)(=O)c1ccc(Br)cc1,-16.21
7,CCN(CCSc1ccccc1)C(=O)c1cn(C2CCC(N)CC2)nn1 (configuration not stated),50.61
8,Cn1ccnc1CN1CCN(CC(=O)NCC(F)(F)F)CC1,62.13
9,COc1ccc(-c2ccc(C3CNCCO3)nc2)cc1 (configuration not stated),84.26
10,CCc1nnc2n1CCN(C(=O)c1cc3ccccc3[nH]1)C2,-3.06
11,CC(C)C(=O)N1CCN(Cc2ccccn2)CC2(CC(=O)N(C)C2)C1 (configuration not stated),31.5
12,CN(CCO)C1CCN(c2ncc3c(n2)CCN3c2ccccc2)CC1,15.84
13,COc1cccc2c(=O)n(CCN3CCNCC3)cnc12,50.61
14,CC(=O)NCCNC(=O)c1cnc2c(c1)nc(-c1ccccc1Cl)n2C,-5.51
15,Nc1ccnc(N2CCCC(CO)(Cc3cccc(Cl)c3)C2)n1 (configuration not stated),57.51
16,CCCc1n[nH]c(C2CN(C(=O)CCCn3ccnc3C)CCO2)n1 (configuration not stated),-15.07
17,Cc1cccc(C(=O)N2CCCC2c2c(C)n[nH]c2C)c1 (configuration not stated),41.84
18,CN(C)C(C(=O)N1CC(Oc2ccccc2F)C1)c1ccccc1F (configuration not stated),19.07
19,CCC(C(=O)NC(C)(C)C)n1cccc(OC)c1=O (configuration not stated),56.16
20,COCCN1CCN(C(=O)c2ccc(C)cc2F)[C@H]2CS(=O)(=O)C[C@H]21,32.26
21,Cc1oncc1C(=O)N1CC[C@H]2[C@H](CO[C@@H]2CNS(C)(=O)=O)C1,11.37
22,Cc1oncc1C(=O)N1CC[C@H]2[C@H]1CCN2S(C)(=O)=O,15.36
